96 molecules from PubChem BioAssay AID1619 (SRMLSC, 2009) can be followed below.

For orientation: inhibition means the relative decrease from the control value, in per cent.

Out of some 220,000 compounds screened, about 830 (0.38%) were called active. These entries were drawn from the full list. Measured potencies and affinities stand elsewhere. Values without a mark were called inactive.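 Rule for the calls: active = compound inhibiting the enzyme by more than half at any dose during confirmatory dose-response retesting; inconclusive = strong single-dose inhibitors picked by rank but not retested; inactive = the rest.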

Chain of Leucine aminopeptidase (Plasmodium falciparum (isolate 3D7)) (Q8IL11 whole entry, looked up): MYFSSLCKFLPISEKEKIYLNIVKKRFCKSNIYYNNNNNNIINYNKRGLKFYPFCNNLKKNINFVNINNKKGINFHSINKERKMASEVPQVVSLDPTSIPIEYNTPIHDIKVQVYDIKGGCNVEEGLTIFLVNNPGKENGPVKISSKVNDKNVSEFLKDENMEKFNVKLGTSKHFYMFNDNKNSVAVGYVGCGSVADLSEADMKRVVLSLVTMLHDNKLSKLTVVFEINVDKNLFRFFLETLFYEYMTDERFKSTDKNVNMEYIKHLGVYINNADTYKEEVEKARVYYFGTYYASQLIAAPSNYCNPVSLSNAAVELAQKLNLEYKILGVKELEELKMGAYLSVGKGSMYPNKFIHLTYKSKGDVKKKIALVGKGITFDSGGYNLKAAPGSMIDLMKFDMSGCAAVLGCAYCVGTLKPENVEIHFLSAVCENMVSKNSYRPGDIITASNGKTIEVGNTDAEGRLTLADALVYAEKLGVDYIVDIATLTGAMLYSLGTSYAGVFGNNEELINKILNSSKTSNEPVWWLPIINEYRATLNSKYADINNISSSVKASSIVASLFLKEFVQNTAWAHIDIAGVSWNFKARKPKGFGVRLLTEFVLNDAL

The test concerns the target Leucine aminopeptidase (Plasmodium falciparum (isolate 3D7)) (UniProt Q8IL11). The test is described as follows: P. falciparum M17LAP inhibitors, primary screen, biochemical, fluorogenic H-Leu-NHMec substrate, 1536-well (AID 1619).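 Note: plate controls were full reaction with DMSO carrier for no effect and no enzyme background for full effect.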 The settings on record: recombinant M17LAP, H-Leu-NHMec fluorogenic kinetic assay; at 30 µM; active compounds read high.
Regarding `O=C(N/N=C/c1ccc2c(c1)OCO2)c1cc(-c2ccc(F)cc2)nc2ccccc12`, the inhibition was 8.91%. In the case of `CCCCn1nnnc1NCc1ccc(N2CCCC2)cc1`, the inhibition was 2.89%.

On to `COc1cccc(-n2cn[nH]c2=S)c1`, for which the inhibition is -0.99%. With `O=C(NC1CCCC1)C(c1ccc(N2CCOCC2)cc1)N(Cc1ccco1)C(=O)c1ccco1` (stereo unspecified), the inhibition is 6.04%. As for `CCOC(=O)c1cc(C)n(-c2ccc(OC)c(OC)c2)c1C`, the inhibition is 0.75%. In the case of `COCC(=O)OCC(=O)c1cc(C)n(-c2ccc(Br)cc2)c1C`, the inhibition was 1.88%.

Take `Cc1ccc(-n2c(C)cc(C(=O)COc3c(CO)cc(F)cc3CO)c2C)cc1C`: the inhibition was 11.4%. `CCC(=O)OCC(=O)c1cc(C)n(-c2ccc(Br)cc2)c1C`: the inhibition is 0.2%. For `COc1cc(C(=O)Nc2ccccc2-c2nnn(CC(N)=O)n2)cc(OC)c1OC` the value was -3.22%; for `C=CCn1c(-c2cccnc2Cl)nc2cc(Cl)c(Cl)cc21`, -5.48%. Consider `Cc1noc(C)c1C(=O)NCCCc1ccccc1`, for which the inhibition was 6.89%. For `Cc1cc(C(=O)OCC(=O)N2CC(C)CC(C)C2)c(C)o1` (stereo unspecified) the value was 40.9%; for `Cc1cc(C(=O)OCC(=O)N2c3ccccc3CC2C)c(C)o1` (stereo unspecified), -1.01%. With `O=C(O)c1cc2c(ccc3ccccc32)o1`, the inhibition was 6.36%. `Cn1c(=O)cc(SCC(=O)NCC2COc3ccccc3O2)c2ccccc21` (stereo unspecified): the inhibition is -4.89%. For `O=C(CN1C(=O)C2C3C=CC(C3)C2C1=O)NCc1ccccc1` (stereo unspecified), the inhibition was 18.9%. For the molecule `Cc1nn(C)c(C)c1S(=O)(=O)N1CCC(C(=O)NCC2COc3ccccc3O2)CC1` (stereo unspecified), the inhibition is 17.1%. For `Cn1c(=O)oc2cc(S(=O)(=O)N3CCC(C(=O)NCC4COc5ccccc5O4)CC3)ccc21` (stereo unspecified) the value was 3.08%; for `CCC1Oc2ccc(C)cc2N(CC(=O)NCC2COc3ccccc3O2)C1=O` (stereo unspecified), 16.1%. On to `Cn1c(C(=O)O)c(CC(=O)Nc2ccc3c(c2)OCCO3)c2ccccc21`, for which the inhibition was -6.24%. On to `O=C(CCC1COc2ccccc2O1)NCC1COc2ccccc2O1` (stereo unspecified), for which the inhibition was 15.9%. As for `O=C(Cn1ccc2ccccc2c1=O)NCC1COc2ccccc2O1` (stereo unspecified), the inhibition was 10.9%. For `CCOc1ccc(NC(=O)CSc2nc3c([nH]c4ccccc43)c(=O)n2C)cc1` the value was 1.51%; for `CC(C)(C)c1cn(-c2ccccc2)c(=S)[nH]1`, 1.06%; for `O=c1c(Cc2ccc(F)cc2)c(O)ccn1Cc1ccc(F)cc1`, -0.83%. Regarding `CS(=O)(=O)N1CCC(C(=O)O)CC1`, the inhibition was -6.86%.

Turning to `CCOC(=O)c1c(NC(=O)CC2SC(N)=NC2=O)sc2c1CCC(C)C2` (stereo unspecified), the inhibition is 3.54%. Consider `COC(=O)C(NC(=O)C(C)Oc1ccccc1)C(C)C` (stereo unspecified), for which the inhibition was 1.41%.

As for `COc1ccc(C2=NN(c3nc(C(=O)O)cs3)C(O)(C(F)(F)F)C2)c(OC)c1` (stereo unspecified), the inhibition was 26.5%.

Consider `CN(C)S(=O)(=O)c1ccc(Cl)c(NC(=O)COC(=O)c2cc(-c3ccccc3)nc3ccccc23)c1`, for which the inhibition is 15.3%. For `C[C@H](NC(=O)OCc1ccccc1)C(=O)NNC(=O)[C@H](Cc1ccccc1)NC(=O)OC(C)(C)C` the value was 12.1%.

Turning to `COc1cc(C2/C(=C(\O)c3cc(C)ccc3C)C(=O)C(=O)N2CCN(C)C)ccc1O` (stereo unspecified), the inhibition is -5.88%. `Cc1ccc2nc(-c3ccc(NC(=O)CN4CCN(C(=O)c5ccco5)CC4)cc3)sc2c1`: the inhibition is 4.66%. For `O=C(CN1C(=O)c2ccccc2C1=O)NCC1CCCO1` (stereo unspecified) the value was 10.2%; for `O=C(CN1CCN(Cc2ccccc2)CC1)NCC1COc2ccccc2O1` (stereo unspecified), 17%; for `CC1CCCCC1NC(=O)COC(=O)c1ccc(N(C)C)cc1` (stereo unspecified), -9.99%.

With `CCOC(=O)C1C(=O)NC(N2CCN(CC)CC2)=NC1c1ccccc1` (stereo unspecified), the inhibition is 2.42%. For `Nc1nc(SCC(=O)Nc2ccccc2)[nH]c(=O)c1-c1ccccc1`, the inhibition was 8.35%. On to `O=C(CSc1nc(O)c(Cc2ccccc2)c(=O)[nH]1)Nc1ccccc1`, for which the inhibition is 51.3%. As to `COc1ccc(-n2c(SCC(=O)N3CCOCC3)nc(O)c(Cc3ccccc3)c2=O)cc1`, the inhibition is 20.3%.

Regarding `COc1ccc(Cc2c(O)nc(SC)n(C(C)=O)c2=O)cc1`, the inhibition was -1.99%. Turning to `COc1ccc(-c2noc(CSc3nc(N)c(-c4ccccc4)c(=O)[nH]3)n2)cc1`, the inhibition was 10.2%. For the molecule `Nc1nc(SCC(=O)Nc2ccc(Cl)cc2)[nH]c(=O)c1-c1ccccc1`, the inhibition was 13.7%. On to `COc1ccccc1NC(=O)CSc1nc(O)c(Cc2ccccc2)c(=O)[nH]1`, for which the inhibition was 35.1%. Take `COc1ccc(-c2noc(CSc3nc(N)c(-c4ccccc4)c(=O)[nH]3)n2)cc1OC`: the inhibition was -5.97%. Regarding `CCOCCCNC(=O)CCNC(=O)c1cc(OC)c(OC)c(OC)c1`, the inhibition is 3.56%. For `CCN(CC)S(=O)(=O)c1ccc(C(=O)NCCN2C(=O)S/C(=C\c3cccnc3)C2=O)cc1` the value was -4.15%; for `[N-]=C=C1C(=S)NC(=O)[C@H]([n+]2ccccc2)[C@H]1c1ccc(Cl)cc1`, 6.14%; for `COc1cc(NC(=O)c2ccccc2Cl)c(OC)cc1NC(=O)CN1CCCCC1`, 13.6%. For `CC(=O)Nc1ccc(C(=O)CSc2nnnn2C2CCCC2)cc1`, the inhibition is 11.4%. For `O=C(Cc1ccccc1)NCC(=O)OC(c1ccccc1)c1ccccc1` the value was 0.75%; for `OC(C#CCN1CCCC1)c1ccccc1` (stereo unspecified), 9.35%. Regarding `O=S(=O)(c1ccccc1)n1ccc2cccnc21`, the inhibition was 7.22%. For `Cc1ccc(S(=O)(=O)CCC(=O)NCc2ccccc2Cl)cc1` the value was 22.9%; for `Cc1ccc(C)c2nc3sc(C(=O)N4CCCc5ccccc54)c(N)c3cc12`, 8.65%; for `O=C1C2C(c3ccccc3)C=CC(c3ccccc3)C2C(=O)N1C1CCCCC1` (stereo unspecified), 4.34%. Regarding `COc1cccc(NC(=O)CSc2ncnc3c2oc2ccccc23)c1`, the inhibition was 2.46%. For `COCCn1c(SCC(=O)Nc2cccc(OC)c2)nc2c(oc3ccccc32)c1=O` the value was -1.96%. Consider `CCOC(=O)c1cccnc1SCC(=O)Nc1ccc(C)cc1`, for which the inhibition was 3.41%. Regarding `CCN(C(=O)CSc1ncccc1C(=O)Oc1cccc([N+](=O)[O-])c1)c1cccc(C)c1`, the inhibition was -2.44%. For `CCC(Sc1ncccc1C(=O)Oc1cccc([N+](=O)[O-])c1)C(=O)Nc1ccccc1OC` (stereo unspecified) the value was 46.5%; for `CSc1cccc(NC(=O)CSc2ncccc2C(=O)Oc2cccc([N+](=O)[O-])c2)c1`, 53%; for `O=C(N1CCCCC1)N1CCCN(C(=O)N2CCCCC2)CC1`, 7.89%. For the molecule `O=C(COc1ccc2ccccc2c1)Nc1ccc(S(=O)(=O)N2CCCCCC2)cc1`, the inhibition is -9.55%.

In the case of `O=C(Nc1nc(=O)c2ccccc2s1)c1ccccc1`, the inhibition is 6.62%. With `CC(=O)Cc1nsc(NC(=O)c2ccccc2)n1`, the inhibition is 9.29%.

Take `Cc1ccc(C(=O)Nc2nnc(C)s2)cc1`: the inhibition is 11.4%. Regarding `Cc1ccc(C(=O)Nc2nccs2)cc1`, the inhibition was 2.76%. Turning to `CC(C)CCC1(CCNC(=O)c2cccs2)CCOC(C)(C)C1` (stereo unspecified), the inhibition was 0.32%. For `Cc1ccc(S(=O)(=O)n2nc(-c3ccco3)nc2N)cc1` the value was -3.51%. On to `O=C(NCCSCc1ccccc1)c1cc(S(=O)(=O)N2CCOCC2)ccc1F`, for which the inhibition is 6.12%. Take `CC(C(O)C12CC3CC(CC(C3)C1)C2)N1CCCCC1` (stereo unspecified): the inhibition was 9.11%.

As for `Cc1nn(-c2ccccc2)c(C)c1/C=C/C(=O)OC(C)C(=O)Nc1ncc(Cl)cc1Cl` (stereo unspecified), the inhibition was -12.7%. For `Cc1cc(=O)n(CNC(=O)c2ccccc2)c(=S)[nH]1` the value was -9.25%.

Turning to `O=C(CSc1nncs1)Nc1ccc2c(c1)OCCO2`, the inhibition is 23.5%. As for `Cn1cnnc1SCC(=O)Nc1ccc2c(c1)CCC2`, the inhibition was 42.8%. For `CCC(C)c1c(O)nc(SCC(=O)Nc2ccccc2)[nH]c1=O` (stereo unspecified) the value was 25.4%. As for `O=C(CSc1nc2ccccc2[nH]1)Nc1ccc2c(c1)CCC2`, the inhibition was 1.81%. Take `Nc1cc(=O)[nH]c(SCC(=O)Nc2ccc3c(c2)CCC3)n1`: the inhibition is 53.8%.

As to `O=C(CSc1nccc(=O)[nH]1)Nc1ccc2c(c1)OCCO2`, the inhibition is -0.7%.

As to `CC(C)Cc1c(O)nc(SCC(=O)Nc2ccc3c(c2)CCC3)[nH]c1=O`, the inhibition was 54.1%.

With `O=C(CSc1nc2ccc(Cl)cc2[nH]1)Nc1ccc2c(c1)CCC2`, the inhibition was 3.87%. `Cc1coc(C)c1C(=O)CC1(O)C(=O)Nc2cc(Cl)cc(Cl)c21` (stereo unspecified): the inhibition was -6.03%. As for `Cc1ccc(S(=O)(=O)N(C)C)cc1NC(=O)COc1ccc(-c2nnco2)cc1`, the inhibition was -1.3%. For `CC(NS(=O)(=O)c1ccc([N+](=O)[O-])cc1)C(=O)NN` (stereo unspecified) the value was 5.26%. For `O=C1NC(=S)N/C1=C/c1cccn1-c1ccc([N+](=O)[O-])cc1`, the inhibition is -21%. Regarding `COc1ccc(OC)c(/C=C/C(=O)OCC(=O)Nc2ccc(Cl)c(S(=O)(=O)N(C)C)c2)c1`, the inhibition is 5.28%. For `Cc1cc(C)n(C(=O)c2ccc(C)o2)n1`, the inhibition was 6.21%. Regarding `Cc1ccc(S(=O)(=O)c2ccc(NN)cc2)cc1`, the inhibition is 20.8%. In the case of `Cc1ccc(C2N(c3nccs3)C(=O)C3CCCN32)cc1` (stereo unspecified), the inhibition is -15.4%. For the molecule `Fc1ccc(COc2ccccc2C(=S)N2CCCC2)cc1`, the inhibition was 10.6%. As to `CN(C)S(=O)(=O)c1ccc(C(=O)NCc2ccccn2)cc1`, the inhibition was -3.48%. Turning to `CC(=O)NS(=O)(=O)c1ccc(NS(=O)(=O)c2ccc(F)cc2)cc1`, the inhibition was -13%. `Cc1cc2c(cc1C)-c1c(ssc1=Nc1ccc(S(N)(=O)=O)cc1)C(C)(C)N2`: the inhibition is -1.4%. For `CC(=O)NS(=O)(=O)c1ccc(N=c2ssc3c2-c2cc(C)ccc2NC3(C)C)cc1`, the inhibition was 55%.

For `Cc1ccc(S(=O)(=O)NC(=O)Nc2cc(C)ccc2F)cc1`, the inhibition is -4.66%.
